Source: PubChem BioAssay (National Center for Advancing Translational Sciences (NCATS))
ATXN2 expr inh: ATXN2 expression inhibition. Potency, µM (series often up to 57 µM), without a hit: at the top dose activity change, negative = inhibition, actives largely listed as inhibitors. actives 0.72% (n = 360,000). HEK-293 ATXN2-luciferase reporter, luminescence, 24 h. AID 1745845; further: potency means the concentration at half of the fitted maximal effect; on the % scale 0 is the no-effect control and ±100 the full control effect; nearly all actives have a fitted effect of over 55% in size
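ATXN2-luciferase reporter cells (luciferase flanked by upstream and downstream ATXN2 gene portions) were treated 24 h at 37 °C with compounds at up to 57 uM. SteadyGlo luminescence gave expression; GF-AFC fluorescence gave viability.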
S2 tox: reduces viability in counter-screen for ATXN expression inhibitors; Potency, µM (series often up to 56.7 µM), most hits filed as cytotoxic; S2 cells (HEK-293 line with an ATXN2-luciferase reporter) viability, CellTiter-Fluor protease fluorescence, 24 h; actives 0.49% (n = 400,000); further: potency means the concentration at half of the fitted maximal effect; nearly all actives have a fitted effect of over 40% in size
IL-1B inflam inh: blocks inflammasome-driven IL-1 beta release. actives 4.7% (n = 360,000). THP-1 LPS/ATP IL-1B secretion, AlphaLISA, 16 h; hits give low values. activity change, % at 57.5 µM; in the data active means activity change below about -50%; inconclusive means mostly about -30% to -49%; further: on the % scale 0 is the no-effect control and ±100 the full control effect
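THP-1 cells pretreated 1 hr with compounds (up to 57.5 uM final), then stimulated with LPS (250 ng/mL final) plus ATP (1.25 mM final); secreted IL-1B measured by AlphaLISA after 16 hr, decreased signal indicating inhibition.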
USP1 inh: USP1/UAF1 (human) deubiquitinase inhibition; O94782; recombinant USP1/UAF1, Ub-Rhodamine cleavage fluorescence; actives 0.23% (n = 390,000); Potency, µM (top dose mostly 57.1 µM), for the others: top-dose activity change, negative = inhibition, hits mostly inhibitors; further: potency means the concentration at half of the fitted maximal effect; on the % scale 0 is the no-effect control and ±100 the full control effect; nearly all actives have a fitted effect of over 60% in size
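High-throughput fluorogenic screen: 1nM USP1/UAF1 complex, Ub-Rho substrate 150nM final, 50mM HEPES pH 7.8 with 0.5mM EDTA, 0.1 mg/ml BSA, 1mM TCEP and 0.01% Tween-20.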
USP2a block: blocks human ubiquitin-specific protease USP2a; USP2 core, Ub-CHOP2 coupled fluorogenic reporter, 485/531; actives 0.01% (n = 330,000); O75604; Potency, µM (doses to about 38.3 µM), for inactives: top-dose activity change, negative = inhibition, most hits filed as inhibitors;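 further: potency means the concentration at half of the fitted maximal effect; plate controls were DMSO wells for no effect and full inhibition by NEM control for full effect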
Target sequence (O75604 whole entry, looked up): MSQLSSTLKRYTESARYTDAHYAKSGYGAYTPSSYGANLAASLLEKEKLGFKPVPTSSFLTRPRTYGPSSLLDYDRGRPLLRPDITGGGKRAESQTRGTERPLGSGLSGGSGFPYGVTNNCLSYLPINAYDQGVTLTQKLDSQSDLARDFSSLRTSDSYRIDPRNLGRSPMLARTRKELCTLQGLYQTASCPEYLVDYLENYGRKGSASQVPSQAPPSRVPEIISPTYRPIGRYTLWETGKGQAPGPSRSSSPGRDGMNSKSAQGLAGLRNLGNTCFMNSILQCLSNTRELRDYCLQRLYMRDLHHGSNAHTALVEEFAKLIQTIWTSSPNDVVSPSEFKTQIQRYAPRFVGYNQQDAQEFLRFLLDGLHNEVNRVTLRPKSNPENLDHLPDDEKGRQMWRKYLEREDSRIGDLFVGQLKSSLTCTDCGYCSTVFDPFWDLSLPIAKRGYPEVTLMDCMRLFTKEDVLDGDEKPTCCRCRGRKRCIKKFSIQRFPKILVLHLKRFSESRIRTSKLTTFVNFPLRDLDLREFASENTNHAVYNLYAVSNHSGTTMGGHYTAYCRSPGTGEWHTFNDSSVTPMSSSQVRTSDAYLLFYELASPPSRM
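USP2 core (10nM final) preincubated 30min RT with compound in 20mM Tris-HCl pH 8.0, 2mM CaCl2, 2mM beta-mercaptoethanol, 0.05% CHAPS; 25nM Ub-CHOP2 plus 25nM reporter substrate added, fluorescence (Ex485/Em531) read after 60min.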
Starred values were filed as active, the others as inactive; i = inactive; ? = inconclusive; / = no result given; ! = a repeat was not active; [ ] = dose if it differs, or a comment. Compounds with a hit are over-represented: about 4.8% of the library has one in this group of screens. Unless noted, the call rests on the fitted dose curve; in most records, active means well fitted curve in the direction sought with a large enough effect; inconclusive means small, poorly fitted or top-dose-only effect, or another doubt; inactive means no such curve, though single readings can be large; an effect the other way counts as inactive or inconclusive.

SMILES	ATXN2 expr inh	S2 tox	IL-1B inflam inh	USP1 inh	USP2a block
CNc1nc(NCCOc2ccccc2Cl)c2sccc2n1	-8%	i	?	/	/
CCC(C(=O)Nc1ccc(F)cc1F)n1nc(-c2ccccc2)c2c(c1=O)CCCC2 (stereo not given)	-15%	?	/	-20%	/
COc1cccc(NC(=O)c2oc3ccc(S(=O)(=O)N(C)C4CCCCC4)cc3c2C)c1	/	/	/	-24%	/
Cc1ccc(S(=O)(=O)Nc2ncccn2)cc1	/	i	18	4%	1%
O=C1NC(Cc2ccc(O)cc2)c2nc3ccccc3c(=O)n2-c2cc(Cl)ccc21 (stereo not given)	/	/	/	/	3%
O=[N+]([O-])c1ccc2nc(/C=C/c3ccc(Cl)cc3)[nH]c2c1	?	?	-94*	-3%	1%
Cc1nnc(SCC(=O)Nc2cc(C(C)(C)C)nn2-c2ccccc2)s1	-10%	i	3	0%	-1%
COc1cc(CN2CCC3(CCC(CNC(=O)c4ccco4)O3)CC2)cc(OC)c1 (stereo not given)	/	i	/	/	/
O=C(N/N=C/c1cc([N+](=O)[O-])ccc1O)c1c[nH]c2ccccc12	14µM*	i	209	-14%	-1%
CN(c1ccccc1)S(=O)(=O)c1cccc(NC(=O)c2ccc(Cl)c([N+](=O)[O-])c2)c1	?	?	-88*	-2%	-14%
O=C(Nc1nnc(-c2ccc(F)cc2)o1)C1CCCN1S(=O)(=O)c1cccs1 (stereo not given)	1%	i	-76*	-14%	1%
N#Cc1c(Cl)nsc1NN	-17%[11.3 µM]	i	-64*	-26%	-1%
Cc1ccc(N/N=C(\Cc2nc3ccccc3[nH]2)c2ccccc2)cc1	30%	?	0	-15%	-1%
Cn1nc(-c2ccccc2)cc1NC(=O)[C@@H]1O[C@H](CO)[C@H](O)[C@H](O)[C@H]1O	7%	i	23	/	/
Cc1ncc2c(c1CNS(=O)(=O)c1cccs1)CCN(C(=O)/C=C/c1ccc(F)cc1F)C2	/	i	/	/	/
O=Cc1[nH]c2ccccc2c1N(C(=O)CCl)c1ccc([N+](=O)[O-])cc1	?	?	-67*	-19%	-1%
CCN(CC)c1cc(CS(=O)c2ccccc2)nc(-c2ccccc2)n1 (stereo not given)	-14%	i	-50*	-8%	/
CCc1ccccc1NC(=O)CNC(=O)c1cc(C2CC2)nn1-c1ccccc1	3%	i	-25	-22%	-6%
CCOC(=O)c1[nH]nc(-c2cc(CC)c(O)cc2O)c1-c1cscn1	-36%	i	-61*	-5%	5%
NS(=O)(=O)c1ccc(N/N=C/c2cn(-c3ccccc3)nc2-c2cccs2)cc1	1%	i	-61*	-19%	-5%
Cn1c(=O)c2c(SCC(=O)N3CCCC3)nc(CC(C)(C)C)nc2n(C)c1=O	-3%	i	37	-16%	2%
Cc1ccc(S(=O)(=O)N2CC3(O)CN(C(=O)OC(C)C)N(C(=O)OC(C)C)CC3(OC(=O)NC3CCCC3)C2)cc1 (stereo not given)	3%	?	-15	-26%	/
c1csc(CNc2nc(-c3cccs3)nc3ccccc23)c1	-12%	i	-22	-19%	-9%
COCCNc1nc(NCc2ccc(NC(C)=O)cc2)c2sc(-c3ccccc3)cc2n1	22µM*	/	0	/	/
Cc1cccc(C(=O)N[C@H](C(=O)Nc2nnc(C3CC3)s2)C(C)C)c1	4%	i	-5	3%	1%
SMILES	ATXN2 expr inh	S2 tox	IL-1B inflam inh	USP1 inh	USP2a block
CC(=O)Nc1ccc(NC(=O)c2ccc(OCc3c(C)noc3C)cc2)cc1	4%	i	7	5%	-1%
CCOC(=O)c1nnn(-c2nonc2-n2cccc2)c1CCl	-26%	i	-117*	2%	0%
COC(=O)C1(Cc2cc(-c3ccc([N+](=O)[O-])cc3)no2)CCN(C(=O)OC(C)(C)C)CC1	-11%	?	-18	-35%	0%
Cc1ccc(CNC(=O)c2c(-c3ccccc3Cl)noc2C)cc1	/	i	18	5%	-2%
CC(O)CNCCCOc1ccc(Cl)cc1C(C)(C)C (stereo not given)	34µM*	?	-66*	-6%	2%
O=C(Nc1ccc2c(c1)CCC2)Nc1ccccc1Cl	79%	i	-69*	-4%	1%
COc1ccc(NC(=O)CSc2nnc(-c3cnccn3)n2C)cc1OC	4%	i	-17	-24%	1%
Cc1nn(C)c2ncc(C(=O)c3ccccc3O)cc12	8%	i	42	-8%	-1%
COc1ccccc1OCc1nc(C#N)c(N2CCCC2)o1	/	i	0	-11%	2%
COc1ccc(OC)c(S(=O)(=O)NC(=O)C2(C)CCN2C(=O)Cc2ccccc2Cl)c1 (stereo not given)	6%	i	26	/	/
C=CCn1c(=O)c2c3c(sc2n2c(Nc4ccccc4)nnc12)CCCC3	0%	i	-19	-10%	1%
COc1cc(/C=C2/C(=O)ON=C2c2ccccc2)ccc1O	-14%	?	-105*	-11%	3%
CC1CCC(C(C)C)C(OC(=O)CSc2nc(N)cc(=O)[nH]2)C1 (stereo not given)	-12%	i	25	-16%	3%
C/C(=N/Nc1cc(-c2ccccc2)nc(-c2ccccc2)n1)c1ccc(O)cc1	-7%	?	-105*	-12%	-2%
CCCCOP(=O)(OCCCC)C(Nc1ccc(C(=O)OCC)cc1)c1ccncc1 (stereo not given)	-17%	i	-65*	-28%	-1%
CCCOCCOC(=O)c1[nH]c2c(c1C)C(=O)CC(c1cc(OC)ccc1OC)C2 (stereo not given)	-19%	?	-72*	-4%	0%
O=S(=O)(c1ccc2ccccc2c1)N1CCN(C(=S)Nc2ccc(F)c(Cl)c2)CC1	?	?	-69*	-13%	-1%
CN(C)S(=O)(=O)c1cccc(NC(=O)CSc2cccc3cccnc23)c1	?	/	-105*	-7%	2%
COc1ccc(Cl)cc1NC(=O)CCCS(=O)(=O)c1nc(-c2ccc(OC)c(OC)c2)cc(C(F)(F)F)n1	/	/	/	-19%	/
CCC(C)(C)n1nnnc1C(c1cc2ccc(C)cc2[nH]c1=O)N(Cc1cccnc1)Cc1ccco1 (stereo not given)	-10%	?	-69*	-5%	-4%
COc1ccc2cc3c(N)nn(C(=O)Cc4c[nH]c5ccccc45)c3nc2c1	/	?	-98*	-3%	0%
